Screening data deposited in PubChem BioAssay by several laboratories.
MMP-13 inhibitor: human MMP13 inhibitors, primary screen, biochemical, FRET peptide cleavage; MMP-13 fTHP FRET cleavage, Mca fluorescence; inhibition, % at 4 µM; 65,000 compounds, 0.07% hits;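 active means inhibition above the mean of compound-free control plate wells plus 3 SD, cut at about 14% in these data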;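 further: 0% = DMSO wells and 100% = wells with reference MMP-13 inhibitor after basal subtraction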
MT1-MMP txn act: MT1-MMP promoter reporter activation – cell-based, luciferase luminescence, primary screen | HT1080 MT1-MMP promoter luciferase reporter, overnight; hits give high values | activation factor at 10 µM | 86,000 compounds, 0.16% hits | AID 750, 2007;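 active means activation factor of at least 2 for MT1-MMP transcription at 10 µM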
ERa coact pot: enhancers of ERα–SRC-1 coactivator binding, primary screen, biochemical, TR-FRET, ERα LBD, low estradiol. Estrogen receptor (Homo sapiens), P03372. TR-FRET ERalpha-LBD/SRC-Cy5 coactivator binding, 2 h; 100 = basal binding, no effect. coactivator binding (% of control), % at 25.6 µM. 86,000 compounds, 1.3% hits; in the data active means activity above about 200%;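 further: binding measured in presence of low estradiol as agonist stimulus; 0% = peptide alone without receptor and 100% = receptor with peptide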
Smad3 FoxH1 inh: Smad3/FoxH1 peptide binding inhibitors, primary screen, biochemical, TR-FRET. Mothers against decapentaplegic homolog 3 (Homo sapiens), P84022. TR-FRET Smad3/Dy647-FoxH1 peptide binding, europium anti-His. inhibition, % at 25 µM. 88,000 compounds, 0.29% hits;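 active means compounds that reduce the energy-transfer binding signal between the protein and its labelled peptide by more than half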;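 further: 0% = Smad3 plus labelled peptide maximal FRET and 100% = peptide-only background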
ERa SRC1 inh: ERα–SRC-1 coactivator interaction inhibitors, primary screen, biochemical, TR-FRET, ERα LBD, estradiol-bound. Estrogen receptor (Homo sapiens), P03372. TR-FRET ER-alpha LBD / SRC-1 peptide. inhibition, % at 25.6 µM. 86,000 compounds, 1.7% hits. AID 629, 2007; in the data active means inhibition above about 50%;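 further: 0% = receptor plus peptide control and 100% = peptide only without receptor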
ERb coact inh: inhibitors of ERβ-SRC1 coactivator interaction, primary screen, biochemical, TR-FRET, ERβ LBD, SRC-1 peptide. AID 633, 2007. Estrogen receptor beta (Homo sapiens), Q92731. TR-FRET ER-beta LBD / SRC1-Cy5 peptide binding; receptor agonist-loaded with 1 µM estradiol. 86,000 compounds, 1.3% hits. inhibition, % at 25.6 µM;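 active means compounds whose percent inhibition of the receptor-coactivator binding signal exceeds about 50% in the single-dose screen, limit read from the data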;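 further: 0% = receptor plus peptide wells without compound and 100% = peptide-only wells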
Target sequence (Q92731 whole entry, looked up, the tested form may be a part): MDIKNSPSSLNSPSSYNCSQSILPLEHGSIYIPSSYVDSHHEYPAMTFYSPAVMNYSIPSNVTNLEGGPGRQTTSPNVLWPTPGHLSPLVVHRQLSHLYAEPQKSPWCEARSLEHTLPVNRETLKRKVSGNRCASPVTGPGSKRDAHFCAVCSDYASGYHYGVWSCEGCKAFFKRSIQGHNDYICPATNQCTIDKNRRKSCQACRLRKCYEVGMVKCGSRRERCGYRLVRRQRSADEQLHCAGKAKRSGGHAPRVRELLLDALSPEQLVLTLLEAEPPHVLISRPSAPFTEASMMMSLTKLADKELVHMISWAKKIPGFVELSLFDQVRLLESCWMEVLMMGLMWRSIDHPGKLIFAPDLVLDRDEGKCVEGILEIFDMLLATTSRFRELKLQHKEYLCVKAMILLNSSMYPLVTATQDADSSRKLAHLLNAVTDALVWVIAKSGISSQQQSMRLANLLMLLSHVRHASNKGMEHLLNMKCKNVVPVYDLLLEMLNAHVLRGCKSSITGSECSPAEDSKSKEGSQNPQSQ
* hit, by the source's call; . = no result shown; + = active, no number; [ ] = remark or other dose. Shown are actives, neighbours in structure and some others; about 3.5% of the full set was active somewhere.

SMILES | MMP-13 inhibitor | MT1-MMP txn act | ERa coact pot | Smad3 FoxH1 inh | ERa SRC1 inh | ERb coact inh
CCOC(=O)Cn1c(C)cc(=O)c2ccccc21 | . | 1.2 | 98 | -9 | -9 | -4
N#Cc1cc2ccccc2nc1SCC(=O)Nc1ccc(S(=O)(=O)N2CCCC2)cc1 | -1 | 1.5 | 289*[fluorescence artefact?] | 1 | 16 | 23
Cc1ccc(-n2ncc(C(=O)NCc3ccc4c(c3)OCO4)c2NC(=O)c2ccco2)cc1C | 2 | 1 | 97 | -6 | 12 | 11
O=C(O)C1C2C=CC3(CN(Cc4ccco4)C(=O)C13)O2 (centres undefined) | -7 | 1.1 | 111 | 1 | 98*[fluorescence artefact?] | -1
Nc1c(C(=O)c2cccs2)oc2ccccc12 | -6 | 1.6 | 259*[fluorescence artefact?] | -3 | -15 | -4
C=CCn1c(SCc2csc(C)n2)nc2sc3c(c2c1=O)CCCC3 | . | . | 100 | 19 | 72*[fluorescence artefact?] | 6
COc1ccc(-n2c(SCC(=O)Nc3cc(C)on3)nc3c(c2=O)SCC3)cc1 | -13 | 1.1 | 109 | 12 | -11 | -1
O=S(=O)(c1ccc(N2CCN(S(=O)(=O)c3ccc4c(c3)OCCO4)CC2)nc1)N1CCCC1 | -5 | 1 | 275*[fluorescence artefact?] | 0 | 35 | 44
COC(=O)c1ccc(CSc2nc3c(c(=O)n2-c2ccc(C)cc2)SCC3)o1 | 10 | 1.1 | 336*[fluorescence artefact?] | 4 | 21 | 27
COc1ccc(-c2nnn(CC(=O)OC3CCCCC3)n2)cc1OC | -1 | 1.2 | 83 | -10 | 31 | 24
CCc1nnc2n1N=C(c1ccc(-c3cc(Cl)ccc3Cl)o1)CS2 | -3 | 1 | 79 | 4 | 59* | 34
C=CCOC(=O)c1sc(N2C(=O)c3oc4ccccc4c(=O)c3C2c2ccco2)nc1C (centres undefined) | -23 | 1.1 | 38 | 2 | 54* | 61*
NCCCCCNC(=O)/C=N\O | -3 | 1.2 | . | . | . | .
COc1cccc(Nc2nc(-c3ccc(O)cc3)cs2)c1 | . | 1.6 | 81 | 3 | 12 | 16
CCN(CC)Cc1c(O)ccc2c(=O)c(-c3ccc4c(c3)OCCO4)coc12 | . | 1.1 | 96 | -1 | 3 | -10
CC(=O)Oc1ccc(C(=O)Nc2ccc3c(c2)C(=O)N(CCC(=O)O)C3=O)cc1 | . | 1.2 | 709*[fluorescence artefact?] | 9 | -37 | -15
Cc1nc(C)c(C)nc1C | . | 1.1 | 112 | -7 | -1 | 1
Cc1ccc(C)c(Cn2c(=O)n(-c3ccc(CC(=O)NCc4ccco4)cc3)c(=O)c3sccc32)c1 | . | . | 127 | -71 | 80*[fluorescence artefact?] | 55*
O=C(O)[C@@H](Cc1c[nH]c2ccccc12)C(=O)NO | . | . | . | 5 | . | .
CCOc1ccc(-c2nnn(CC(=O)NCc3ccco3)n2)cc1 | 3 | 1.1 | 111 | -11 | 3 | 6
O=C(CSc1nnc(-c2ccco2)n1-c1ccccc1)N1CCN(C(=O)c2ccco2)CC1 | 4 | 1.1 | 521*[fluorescence artefact?] | 21 | -22 | -4
CS(=O)(=O)N(CC(=O)Nc1ccc2c(c1)OCO2)Cc1ccccc1 | -1 | 1.2 | 117 | -11 | 0 | 31
Cc1[nH]c2ccc(-c3nnc(SCC(=O)c4ccccc4F)o3)cc2c1C | 2 | 1.2 | 62 | 0 | 70* | 46
O=C1C(=O)c2ccc(-c3ccccc3)cc2-c2ccccc21 | . | 0.8 | 90 | 66*[fluorescence artefact?] | 24 | -2
CN(c1ccc(C(=O)NCc2ccc3c(c2)OCO3)cc1)S(C)(=O)=O | 5 | 1 | 101 | 3 | -2 | 81*[fluorescence artefact?]
SMILES | MMP-13 inhibitor | MT1-MMP txn act | ERa coact pot | Smad3 FoxH1 inh | ERa SRC1 inh | ERb coact inh
c1ccc(-n2c(-c3ccncc3)nnc2N2CCOCC2)cc1 | 4 | 1 | 104 | 6 | -1 | -2
CCSc1nnc(NC(=O)C2Cc3ccccc3CN2C(=O)c2ccco2)s1 (centres undefined) | -3 | 1.1 | 128 | 9 | 53* | 43
O=C(CSc1oc(-c2ccco2)nc1S(=O)(=O)c1ccc(Cl)cc1)NCC1CCCO1 (centres undefined) | 2 | . | 44 | -9 | 54*[fluorescence artefact?] | 43
CCc1c(C)nc(Nc2nc(C)c3cc(OC)ccc3n2)[nH]c1=O | -1 | 1.6 | 112 | -7 | -1 | -7
Cc1csc(N/N=C/c2ccc(O)c([N+](=O)[O-])c2)n1 | . | 1.4 | 4 | 14 | 99*[fluorescence artefact?] | 99*[fluorescence artefact?]
Cc1ccc(C(=O)C2CCNCC2)cc1 | -1 | 1.1 | . | . | . | .
Cc1cccc(OCCCC(=O)Nc2nccs2)c1 | 5 | 1 | 129 | 8 | -11 | -10
Cc1cc(NC(=O)CSc2cn(CCNC(=O)c3ccc(Cl)cc3)c3ccccc23)no1 | -1 | 1.3 | 58 | -9 | 70* | 44
COc1ccc2c(c1)CC/C(=C\c1ccc(OC)c(Cn3nc(C)cc3C)c1)C2=O | . | 1.1 | 106 | 0 | 52* | 26
O=C(N/N=C/c1ccc(O)c(O)c1O)/C(=C/c1ccc([N+](=O)[O-])cc1)NC(=O)c1ccccc1 | . | 0.9 | 43 | 3 | 89*[fluorescence artefact?] | 71*[fluorescence artefact?]
c1cncc(-c2cccnc2)c1 | -2 | 1.2 | 93 | -11 | 24 | 14
CCOP(=O)(O)c1ccccc1OCCCCCOc1ccccc1P(=O)(O)OCC | . | 1 | 131 | -4 | 2 | 15
CC(NC(=O)Cn1cnnn1)C12CC3CC(CC(C3)C1)C2 (centres undefined) | 1 | 1.1 | 119 | -1 | -8 | -3
CCC(C)C(NC(=O)c1ccccc1NC(=O)c1ccco1)C(=O)NC1CCCCC1 (centres undefined) | 2 | 1.1 | 87 | 4 | 56*[fluorescence artefact?] | 21
O=C(CSc1nnc(-c2ccccc2)o1)c1nnc(-c2ccccc2)o1 | 8 | 1.1 | 83 | 10 | 20 | 19
O=C1C(O)CC2c3ccccc3CC3(CCCC3)N12 (centres undefined) | -2 | 1.1 | 235* | 3 | -8 | -7
Cc1cc2c(C)nc(-c3ccccc3)nc2o1 | 2 | 2* | 119 | 0 | -4 | -4
O=C1CNCCCN2CCN(CCCNCC(=O)Nc3ccc(cc3)S(=O)(=O)c3ccc(cc3)NC(=O)CNCCCN3CCN(CCCNCC(=O)Nc4ccc(cc4)S(=O)(=O)c4ccc(cc4)N1)CC3)CC2 | . | . | . | 49 | . | .
Cc1ccc(-n2ccnc2SCC(=O)O)c(C)c1 | . | 1.1 | 99 | 3 | -7 | -8
CCc1ccc(CCC(=O)Nc2ccc(OC)cc2)o1 | . | 1.2 | 98 | 4 | -33 | -20
COc1ccc(C(=O)CSc2nc(N)nc(SC)c2C#N)cc1 | . | 1.1 | 480*[fluorescence artefact?] | 16 | 21 | 23
COC(=O)c1sc(NC(=O)c2oc3ccccc3c2C)nc1C | -14 | 2.3* | 121 | 5 | -6 | -3
COc1ccc(S(=O)(=O)N(C)c2ccc(C(=O)NCC3CCCO3)cc2)cc1 (centres undefined) | -4 | 1.1 | 113 | 9 | -25 | -32
